Each structure is given as a SMILES string. Among all 3,400 compounds or so, about 840 (25%) were called active. Inconclusive results (about 11%) are left out. A selection follows. Entries with a potency or affinity are not part of this list. Values without a mark were called inactive.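 Rule for the calls: active = fitted half-maximal concentration of signal decrease at or below twice the sample's top tested concentration; inconclusive = flat curve between -70 and -30 percent, or poor fit; inactive = flat within 30 percent, signal rise, or potency above limit.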

This assay in a line: inhibitors of Toxoplasma growth in IFN-γ-primed HeLa – cell-based, ME49Luc, luciferase, 72 h, dose response (AID 1259418). Conditions: T. gondii ME49Luc in IFN-y HeLa, hits give low values, -100% = high-dose IFN-γ control wells; at 19.5 µM unless noted.
Regarding `Cc1nc(N2CCCC2)nc2c1CCN(S(=O)(=O)c1ccccc1)CC2`, the max activity is 10.7% [at 10 µM].

For the molecule `Cc1ccc(S(=O)(=O)N2CCC3(CC2)NCCN=C3NCc2ccc(F)cc2)cc1C`, the max activity is 30.3% [at 5 µM]. As for `CCC1CCCCN1S(=O)(=O)c1cc(-c2nc(C)c(C)s2)sc1C` (stereo not given), the figure is 7.15% [at 0.68 µM]; as for `Cc1nc(CCNC(=O)[C@H]2CCCN2S(=O)(=O)c2cnn(C(F)F)c2C)cs1`, 13.7% [at 10 µM]; as for `Cc1ccc2c(c1C)-n1cccc1C1(CCN(C(=O)c3cccnc3)CC1)N2`, 5.96% [at 0.68 µM]. For `COc1ccccc1C#Cc1ccc([C@H]2[C@@H](CO)N3CCCCN(C(=O)C4CCC4)C[C@H]23)cc1`, the max activity was -7.46% [at 0.08 µM]. Take `COc1ccccc1C#Cc1ccc([C@@H]2[C@H](CO)N3CCCCN(C(=O)C4CCC4)C[C@@H]23)cc1`: the max activity was 14.6% [at 5 µM]. As for `Cc1cccc(-c2nc(Cn3nnc(-c4nc(-c5ccc6c(c5)OCO6)no4)c3C)c(C)o2)c1`, the figure is -10.5% [at 0.16 µM].

For `Cc1ccc(CNc2nc(-c3ccc(Cl)cc3)nc3ccccc23)o1`, the max activity is 42.3%.

As for `Cc1ccc(NC(=O)Nc2ccc(-c3nc(-c4cc(C)ccc4C)co3)cc2)cc1`, the max activity was 5.44% [at 2.6 µM]. As for `COc1cccc(CNC(=O)Nc2ccc(-c3nc(-c4ccc(C)cc4C)co3)cc2)c1`, the figure is 20.1%; as for `COc1ccccc1CN1CCc2nc(SCc3nc(-c4ccc(C)cc4)oc3C)[nH]c(=O)c2C1`, 34.1%; as for `CC1CCN(c2nc(-c3ccc(Cl)cc3)nc3ccccc23)CC1`, 5% [at 10 µM].

As to `Clc1ccc(-c2nc(N3CCN(C4CCCCC4)CC3)c3ccccc3n2)cc1`, the max activity was 19% [at 0.16 µM].

`Clc1ccc(-c2nc(N3CCC(Cc4ccccc4)CC3)c3ccccc3n2)cc1`: the max activity is 11.8%. Regarding `COc1ccc(-c2nc(N3CCC(c4ccccc4)C3)c3ccccc3n2)cc1` (stereo not given), the max activity was -14.1% [at 2.6 µM].

In the case of `O=C(c1ccc(F)cc1)N1c2ccccc2Sc2ccc(C(F)(F)F)cc21`, the max activity is -23.5% [at 0.08 µM].

Regarding `Cc1ccc(-c2cc(C(=O)Nc3ccc4c(c3)CCC(=O)N4)c3ccccc3n2)cc1C`, the max activity was 6.1% [at 1.35 µM].

Turning to `CCc1onc(C)c1C1CCCN1Cc1cn(CC(=O)OC)c2ccc(OC)cc12` (stereo not given), the max activity was 13.3% [at 5 µM]. As for `COc1ccc(-c2nc3c(s2)CN(C(=O)Nc2ccc(C)cc2Cl)CC3)cc1`, the figure is 78.4%; as for `O=C(Nc1ccc(F)cc1)N1CC(=O)N2[C@@H](CO)[C@@H](c3ccc(C4=CCCC4)cc3)[C@@H]2C1`, 25.4% [at 10 µM]; as for `O=C(c1cnccn1)N1CC(=O)N2[C@H](C1)[C@@H](c1ccc(-c3cccc(F)c3)cc1)[C@@H]2CO`, 6.32%. For the molecule `O=C(c1cnccn1)N1CC(=O)N2[C@H](CO)[C@H](c3ccc(-c4cccc(F)c4)cc3)[C@@H]2C1`, the max activity is 25.7%.

Consider `CCOc1ccccc1-c1noc(-c2nnn(Cc3nc(-c4ccc(OC)cc4)oc3C)c2C)n1`, for which the max activity is 9.41% [at 1.35 µM]. On to `COC(=O)c1ccccc1NC(=O)Nc1ccc(-c2nc(-c3ccc(C)cc3C)co2)cc1`, for which the max activity was 13.8% [at 0.16 µM].

For `CSCc1noc(CN2CCCC3(C2)CN(C)C(=O)O3)n1` (stereo not given), the max activity is 41.2%. As for `COc1cc(OC)cc(-c2noc(-c3nnn(Cc4nc(-c5ccccc5OC)oc4C)c3C)n2)c1`, the figure is 6.32% [at 0.68 µM]; as for `CCOc1ccc(-c2nc(CN3CCN(C(=O)Nc4ccc(C)c(F)c4)CC3)c(C)o2)cc1`, 15%. As for `Cc1ccc(-c2nc(CN3CCN(C(=O)Nc4cc(C)cc(C)c4)CC3)c(C)o2)cc1`, the figure is 9.49% [at 2.6 µM]; as for `Cc1ccc(-c2nc(CN3CCN(C(=O)Nc4cc(Cl)ccc4C)CC3)c(C)o2)cc1`, 11.2% [at 10 µM]; as for `CCOc1ccc(-c2nc(CN3CCN(C(=O)Nc4ccc(C)c(C)c4)CC3)c(C)o2)cc1`, 14.4% [at 0.35 µM].

Regarding `CCOC(=O)CSC1=Nc2ccccc2C2=NC(CCC(=O)NCc3ccccc3OC)C(=O)N12` (stereo not given), the max activity was 28.4% [at 1.35 µM]. In the case of `CC(C)N1CCC2(CC1)CC(COCC1CC1)N(c1ncccn1)C2` (stereo not given), the max activity is 22.4%. As for `O=C(CCC1CCCC1)N1CCC2(CC1)Nc1cc(F)ccc1-n1cccc12`, the figure is 4.37%; as for `CC(C)[C@H](CO)Nc1nc(Nc2ccc(C(=O)O)c(Cl)c2)c2ncn(C(C)C)c2n1`, 10.1% [at 10 µM]; as for `Cc1nc(-c2ccc(F)cc2)sc1-c1ccc(SCc2ccc(Br)cc2)nn1`, 10.9% [at 1.35 µM].

For `COCC(=O)N1CCC2(CC1)Nc1ccc(C)c(C)c1-n1cccc12`, the max activity was 4.86% [at 10 µM]. Regarding `CCc1nc(OCC(=O)Nc2ccc(Cl)c(C(F)(F)F)c2)c2ccccc2n1`, the max activity is 33.2% [at 2.6 µM]. As for `CN(C)CCN1CCOCC2(CCCN(C(=O)c3ccc4cc[nH]c4c3)C2)C1` (stereo not given), the figure is 32.3%. For the molecule `Cc1cc(N2CCOCC2)nc2ccc(NC(=O)c3cc4ccccc4[nH]3)cc12`, the max activity is 9.53% [at 0.16 µM]. As for `COc1ccc(NC(=O)N2CCN(Cc3nc(-c4ccccc4C)oc3C)CC2)cc1`, the figure is 6.09% [at 0.16 µM]; as for `O=C(NC1CCC12CCN(Cc1ccoc1)CC2)c1cnccn1` (stereo not given), 54.2%; as for `Cc1cc(C)c2c(=O)n(Cc3nc(-c4ccc(Cl)cc4)oc3C)c(=O)n(-c3ccccc3)c2n1`, -16.5%. As for `Cc1cc(C)c2c(=O)n(Cc3nc(-c4ccccc4)oc3C)c(=O)n(-c3ccccc3)c2n1`, the figure is 11.1% [at 0.35 µM]; as for `O=C(NC1CCCC1)[C@H]1[C@H](CO)[C@H]2Cn3c(ccc(C4=CCCCC4)c3=O)[C@@H]1N2CC1CC1`, 28.5% [at 10 µM]. As for `COc1ccccc1-c1nc(CSc2nc3c(c(=O)[nH]2)CN(Cc2ccccc2)CC3)c(C)o1`, the figure is 31.5%. For `COCC1CN(C(=O)Cc2ccsc2)Cc2nccn2C1` (stereo not given), the max activity is 35.1%. As for `CCCCc1ccc(Nc2ncnc3c2cnn3-c2cccc(C)c2)cc1`, the max activity is 13.1% [at 5 µM]. Consider `COCCCNc1ncnc2c1cnn2-c1ccc(C)cc1C`, for which the max activity is 11.9% [at 0.16 µM]. As for `Cc1ccc(Nc2ncnc3c2cnn3-c2ccc(C)cc2C)cc1`, the figure is 16.5% [at 1.35 µM]; as for `Cc1ccc(-n2ncc3c(NC(C)(C)C)ncnc32)c(C)c1`, 53.9%. Take `CCOc1ccc(-c2nc3c(s2)CN(C(=O)Nc2ccccc2CC)CC3)cc1`: the max activity is 124%. As for `Cc1oc(-c2cccc(Cl)c2)nc1CN1CCc2c(sc3c2CCCC3)C1c1ccccc1` (stereo not given), the figure is 20.4%. In the case of `COc1ccc(N2CC(NC(=O)C(=O)c3c(C)[nH]c4ccccc34)CC2=O)cc1` (stereo not given), the max activity was 15.6% [at 2.6 µM]. As to `COc1ccc(CC(=O)N2CCC[C@@H]2C(=O)NCCc2csc(-c3ccccc3)n2)cc1Cl`, the max activity is 18.7% [at 5 µM]. On to `Cc1nc(-c2ccc(F)cc2)sc1-c1ccc(SCc2cccc(F)c2)nn1`, for which the max activity is 25.1%. As for `CC(C)c1ccc(S(=O)(=O)N2CCC3(CC2)NCCN=C3NCc2ccccc2)cc1`, the figure is -31.9%.

Take `CC(C)c1ccc(S(=O)(=O)N2CCC3(CC2)NCCN=C3NCc2cccc(F)c2)cc1`: the max activity was -18.4%.

`COc1ccc(C2=NC3(CCN(CC(=O)Nc4ccccc4F)CC3)NC2=O)cc1`: the max activity was -25.6% [at 0.35 µM].

`Cn1nnc2c(NCCc3c[nH]c4ccccc34)ncnc21`: the max activity was 6.96% [at 0.35 µM].

In the case of `CCc1c(C)sc2c1CCN(Cc1nc(-c3ccc(OC)cc3)oc1C)C2c1ccccc1` (stereo not given), the max activity was 15.1% [at 5 µM].

On to `N#Cc1cccc(-c2ccc(C3[C@@H]4CN(C(=O)Nc5ccc(C(F)(F)F)cc5)C[C@H]3N4)cc2)c1` (stereo not given in full), for which the max activity is 16.9% [at 10 µM]. Turning to `Clc1cccc(CSc2nc(NC3CCCCC3)c3ccccc3n2)c1`, the max activity is 11% [at 10 µM]. As for `CCc1onc(C)c1C1CCCN1Cc1cn(C)c2ccc(OC)cc12` (stereo not given), the figure is 9.05% [at 0.68 µM]; as for `COc1ccc(-c2nc(NCCc3ccc(Cl)cc3)c3ccccc3n2)cc1`, 25.9% [at 0.16 µM].

Turning to `CCc1ccc(CNc2nc(-c3ccc(Cl)cc3)nc3ccccc23)cc1`, the max activity is 24.5%. Consider `COc1ccc(-c2nc(NCc3ccc4c(c3)OCO4)c3ccccc3n2)cc1`, for which the max activity is -12% [at 1.35 µM].

As for `COc1ccc(-c2nc(NCCc3ccc(C)cc3)c3ccccc3n2)cc1`, the max activity was 14.1% [at 0.16 µM]. As for `COc1ccc(-c2nc(NCc3ccc(Cl)cc3)c3ccccc3n2)cc1`, the figure is -9.43% [at 0.35 µM]; as for `Fc1ccc(CNc2nc(-c3ccc(Cl)cc3)nc3ccccc23)cc1`, 7.26%; as for `CCC(C(=O)N1CSC[C@@H]1C(=O)NCCc1csc(-c2ccccc2)n1)c1ccccc1` (stereo not given in full), 16.6% [at 5 µM]. As for `COc1cccc(-c2nc3c(s2)CN(C(=O)Nc2ccccc2C)CC3)c1`, the figure is 59.1%. `CCCCOCCOCCOCc1cc2c(cc1CCC)OCO2`: the max activity is 17.6%. As for `COc1ccc(-c2nc(Nc3cccc(C)c3)c3ccccc3n2)cc1`, the figure is -18.2% [at 0.16 µM]; as for `CCc1nc(OCC(=O)NCc2ccc(OC)cc2)c2ccccc2n1`, 25.3%.

The values above are taken from PubChem BioAssay AID1259418 (Broad Institute, 2018).
